Sampled rows, rich in hits. Any-hit rate of the full collection: about 3.3%.
BRCT inh red = inhibitors of human BRCA1 BRCT-phosphoprotein interaction (red fluorophore); 0.03% of 75,000 active; Potency, µM (doses to about 76.9 µM), for inactives: at the top dose activity change, negative = inhibition, usual class: inhibitors; P38398; AID 892; BRCT-phosphopeptide binding, red fluorescence polarization; further: on the % scale 0 is the no-effect control and ±100 the full control effect
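Rhodamine-labelled pBACH1 10-mer (100 nM) bound to BRCT domain (100 nM) at pH 7.3; compounds incubated 12 min room temperature, polarization read. Free peptide defines full inhibition; unlabelled decapeptide titrated as control.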
YjeE inh = displaces an ADP probe from E. coli YjeE (TsaE) | Potency, µM | purified YjeE enzyme, qHTS inhibition assay | 0.05% of 71,000 active | P0AF67 | AID 605
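Purified YjeE (10 uM) with BODIPY Texas Red-labeled ADP probe (2 uM); compounds pin-transferred, 15 min at room temperature. Binding inhibition read as decreased fluorescence polarization; ADP titration as control.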
ALOX15 inhib = inhibitors of human 15-lipoxygenase (ALOX15); P16050; purified 15hLO-1, xylenol orange hydroperoxide absorbance; Potency, µM (doses to about 57.1 µM), without a hit: at the top dose activity change, negative = inhibition, actives largely listed as inhibitors; 1.4% of 74,000 active; further: potency means the concentration at half of the fitted maximal effect; on the % scale 0 is the no-effect control and ±100 the full control effect; nearly all actives have a fitted effect of over 55% in size
Target sequence (P16050 whole entry, looked up): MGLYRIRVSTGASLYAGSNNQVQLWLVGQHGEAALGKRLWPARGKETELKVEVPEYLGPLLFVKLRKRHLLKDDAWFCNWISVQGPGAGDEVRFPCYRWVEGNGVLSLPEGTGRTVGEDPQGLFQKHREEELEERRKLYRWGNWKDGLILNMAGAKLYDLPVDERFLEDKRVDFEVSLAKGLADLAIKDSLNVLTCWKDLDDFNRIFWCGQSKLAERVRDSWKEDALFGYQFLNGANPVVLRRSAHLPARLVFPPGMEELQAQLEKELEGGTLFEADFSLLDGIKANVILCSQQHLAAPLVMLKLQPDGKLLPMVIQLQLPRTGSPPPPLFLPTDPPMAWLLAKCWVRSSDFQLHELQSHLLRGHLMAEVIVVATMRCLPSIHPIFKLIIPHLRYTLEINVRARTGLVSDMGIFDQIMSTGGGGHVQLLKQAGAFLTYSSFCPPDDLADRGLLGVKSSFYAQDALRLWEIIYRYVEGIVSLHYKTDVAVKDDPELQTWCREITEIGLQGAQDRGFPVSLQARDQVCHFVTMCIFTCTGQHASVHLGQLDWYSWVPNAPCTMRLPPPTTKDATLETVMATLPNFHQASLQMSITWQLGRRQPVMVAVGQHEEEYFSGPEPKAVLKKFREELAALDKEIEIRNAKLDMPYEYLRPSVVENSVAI
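Purified human 15hLO-1 (40 nM) in 25 mM Hepes pH 7.5, 0.01% Triton X-100, preincubated 15 min RT with compound, then 50 uM arachidonic acid for 6 min. Hydroperoxide read by ferrous/xylenol orange, 30 min; 573/405 nm absorbance ratio gave progress.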
BRCT inh green = BRCA1 BRCT-phosphoprotein interaction inhibition; BRCA1 BRCT-phosphopeptide binding, green fluorescence polarization; Potency, µM (top dose mostly 76.9 µM), without a hit: at the highest dose activity change, negative = inhibition, most hits filed as inhibitors; 0.05% of 75,000 active;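 further: potency means the concentration at half of the fitted maximal effect; plate controls were peptide without protein for full effect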
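Fluorescence polarization: His-tagged BRCT (~35 kDa BRCA1 C-terminus, 250 nM) bound to 100 nM fluorescein-labeled phosphorylated 10-aa BACH1 peptide, pH 7.3 phosphate buffer with DTT and Tween 20. Compounds incubated 12 min at room temperature; inhibition read as lowered polarization.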
Tau filament bind = tau filament binding. P10636. recombinant tau filaments, thioflavin S fluorescence, 15 h; filaments grown with octadecylsulfate alongside compound. Potency, µM (highest dose often 57.1 µM), for inactives: at the top dose activity change, negative = inhibition. 2% of 71,000 active. AID 596;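 further: potency means the concentration at half of the fitted maximal effect; on the % scale 0 is the no-effect control and ±100 the full control effect; actives lower thioflavin S fluorescence by blocking filaments or displacing dye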
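Read-out: ThS fluorescence, 450 nm excitation/510 nm emission; lower signal marks blocked filament formation or displaced dye. Tau at 1 uM with 30 uM ODS, 10 uM ThS, 5 mM DTT, 100 mM NaCl, 10 mM HEPES pH 7.4; 15 h, 37 C.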
DNA Pol III inh = DNA polymerase III holoenzyme inhibition. reconstituted DNA polymerase III holoenzyme replication, biochemical. Potency, µM (highest dose often 57.1 µM), without a hit: at the highest dose activity change, negative = inhibition. 0.25% of 71,000 active; further: potency means the concentration at half of the fitted maximal effect; on the % scale 0 is the no-effect control and ±100 the full control effect
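Reconstituted *E. coli* holoenzyme (0.35 nM Pol III, 1 nM beta, 154 nM SSB, 2 nM primase) was preincubated with compound for 15 min at RT. Synthesis on 1.4 nM ssM13Gori ran 35 min, then was stopped with PicoGreen/EDTA and read as dsDNA fluorescence.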
Starred values were filed as active, the others as inactive; i = inactive; ? = inconclusive; · = not tested or not shown; ! = a repeat was not active; [ ] = remark or other dose. The call rests on the fitted dose curve; in most records, active means well fitted curve in the direction sought with a large enough effect; inconclusive means small, poorly fitted or top-dose-only effect, or another doubt; inactive means no such curve, though single readings can be large; an effect the other way counts as inactive or inconclusive.

SMILES	BRCT inh red	YjeE inh	ALOX15 inhib	BRCT inh green	Tau filament bind	DNA Pol III inh
Cc1cccn2c(=O)c3cc(C(=O)NC(C)c4ccccc4)c(=N)n(CCCn4ccnc4)c3nc12 (stereo unspecified)	0%	i	15%	-1%	1.3µM*	-24%
O=C(Nc1ccc2c(c1)OCO2)N1CCN(C/C=C/c2ccccc2)CC1	-1%	i	32µM*	-2%	-25%	-6%
CCCCC(CC)COC(=O)C(C#N)=C(c1ccccc1)c1ccccc1 (stereo unspecified)	-2%	i	-13%	1%	32µM*	0%
C=CCNc1nc(-c2sc(NC(C)=O)nc2C)cs1	1%	i	-9%	-1%	0%	2%
O=C(O)c1cc(S(=O)(=O)Nc2ccc3oc(=O)sc3c2)ccc1O	1%	i	?	0%	8%	-1%
OC1(C(O)(c2ccc(-c3ccccc3)cc2)c2ccc(-c3ccccc3)cc2)CCCCC1	-1%[15.4 µM]	i	14%[11.4 µM]	0%[15.4 µM]	1%[11.4 µM]	6%[11.4 µM]
OC[C@H]1O[C@@H](OC[C@H]2O[C@@H](O)[C@H](O)[C@@H](O)[C@@H]2O)[C@H](O)[C@@H](O)[C@@H]1O	2%	·	-6%[25.6 µM]	-2%	·	·
N/C(CC/C(N)=N/O)=N\O	-1%[15.4 µM]	i	-2%[11.4 µM]	-2%[15.4 µM]	-2%[11.4 µM]	-9%[11.4 µM]
Oc1c(/C=N/c2ncn[nH]2)ccc2ccccc12	1%	i	0%	5%	13µM*	2%
COC1(C#CC2C=CC(OC(C)=O)C(COC(C)=O)O2)CCCCC1 (stereo unspecified)	-2%[15.4 µM]	·	-12%[11.4 µM]	-1%[15.4 µM]	·	·
CN(CCOc1ccc(C[C@H](Nc2ccccc2C(=O)c2ccccc2)C(=O)O)cc1)c1ccccn1	-3%	i	5%	-3%	40µM*!	-2%
Cc1noc(C)c1-c1nccc(NCc2ccccc2)n1	-1%	i	16µM*	3%	-12%	-9%
CC(C)n1cc(/C=C(\C#N)S(=O)(=O)c2ccccc2)c2ccccc21	1%	i	-15%	3%	7.9µM*	-2%
O=C(O)CCCCCC[C@@H]1C(=O)NC(=O)N1CC[C@@H](O)C1CCCCC1	·	i	·	·	-1%	-6%
CCOC(=O)c1cc(-c2ccc(N)cc2)sc1N	-1%	i	25µM*	-1%	25µM*	1%
COc1ccc(OC2C=CC(c3ccccc3)OC2CO)c(C(C)(C)C)c1 (stereo unspecified)	0%[15.4 µM]	·	6%[11.4 µM]	0%[15.4 µM]	·	·
COC(=O)C1=C(C)N(Cc2ccccc2)C2=C3C(=O)OCCC3[C@@](O)(C(=O)OC)C(=O)N2C1c1ccccc1 (stereo partly specified)	1%[15.4 µM]	·	6%[11.4 µM]	1%[15.4 µM]	·	·
CN(Cc1ccco1)c1ccnc(-c2ccccc2C(F)(F)F)n1	1%	i	-17%	-1%	0%	-7%
CC(=O)OC1CC2C(C)(C)C(=O)C=C[C@]2(C)C2CC[C@@]3(C)C(c4ccoc4)OC(=O)C4O[C@@]43[C@]12C (stereo partly specified)	0%	·	1%	-2%[3.08 µM]	·	·
COc1ccc(-c2cc(C(=O)NCc3cccs3)no2)cc1OC	-1%	i	-13%	-1%	481%	-2%
O=c1c(-c2cccc(F)c2)nc2cncnc2n1Cc1ccccc1	-1%	i	-16%	22%	20µM*	-5%
N#Cc1ccc(OCc2nnc(SCC(=O)N3CCCc4ccccc43)n2-c2ccccc2)cc1	0%	i	2.5µM*	-1%	13%	-9%
CCc1ccc2c(-c3cccc(Cl)c3)nc(=O)n(CC)c2n1	0%	i	-4%[25.6 µM]	1%	32µM*	-3%
c1ccc2c(c1)nnn1c3ccccc3nc21	0%	i	-1%	-1%	7.9µM*	-8%
CN1CCc2nc(SCCOc3ccccc3)c(C#N)cc2C1	-3%	i	3.2µM*	-5%	68%	-14%
SMILES	BRCT inh red	YjeE inh	ALOX15 inhib	BRCT inh green	Tau filament bind	DNA Pol III inh
CCCNC(=O)OC[C@@H]1O[C@H](CCO/N=C(\C)CCN2CCc3nc(-c4ccccc4)c(-c4ccccc4)cc3C2)C=C[C@@H]1Oc1ccc(OC)cc1	1%[15.4 µM]	·	-1%[11.4 µM]	1%[15.4 µM]	·	·
Cn1c(=O)c(-c2cccs2)nc2cnc(OCc3ccccc3)nc21	0%	i	9%	4%	59%	-10%
N=C1[C@@H](O)[C@]2(I)c3ccccc3N3C(=N)[C@H](O)[C@@H]4c5ccccc5N1[C@@H]4[C@@H]32	-24%[15.4 µM]	i	?	4%[15.4 µM]	1µM*	-11%[11.4 µM]
CCOC(=O)c1ccc(-n2[nH]c(-c3ccccc3)cc2=O)cc1	0%	i	-20%	5%	16µM*	-2%
CN(C)c1ccc(C(=S)NCc2ccco2)cc1	1%	i	25µM*	5%	-16%	-1%
CCN(Cc1ccccc1)C(=O)CCCOc1ccccc1	-1%	i	4µM*	-1%	-29%[11.4 µM]	-2%[11.4 µM]
CCN(CC(=O)O)CC(=O)O	1%[15.4 µM]	i	17%[11.4 µM]	-1%[15.4 µM]	-7%[11.4 µM]	-8%[11.4 µM]
c1ccc(-c2cc(-c3nc(-c4cccnc4)no3)c3ccccc3n2)cc1	-1%	i	2%	2%	4µM*	-1%
CCS(=O)(=O)CCSc1nc2c(cc1C#N)CCCC2	-1%	i	-23%	4%	-6%	-6%
CNC(=O)c1c(NC(=O)c2nc3ccccc3s2)sc2c1CCC2	0%	i	-1%	8%	0.63µM*	-7%
N#CC(C#N)=c1ccc2c(c1)N1C3=C(CCCC3)CC3CCCCC31N=2 (stereo unspecified)	-3%	i	2%	-1%	1.6µM*	4%
CC(=O)NC1=C(OS(=O)(=O)c2ccc(C)cc2)CN(C)C1=O	0%[15.4 µM]	i	-9%[11.4 µM]	-1%[15.4 µM]	6%[11.4 µM]	-11%[11.4 µM]
COc1ccc(-n2c(=O)c(-c3cccc(C#N)c3)nc3cnc(N4CCNCC4)nc32)cc1	2%	i	-8%	-1%	-29%	-3%
CCOc1cc(N2CCOCC2)c(OCC)cc1NC(=O)c1cc(-c2ccco2)nc2ccccc12	-1%	i	-24%	-3%	10µM*	0%
COc1cccc(-c2ccc3ncnc(NC4CC4)c3c2)c1	-1%	i	?	-3%	1%	-2%
N#CC1=C2SCN(c3ccccc3)CN2C(=O)CC1c1c(Cl)cccc1Cl (stereo unspecified)	-1%	i	3.2µM*	-1%	-12%	-5%
O=C(Nc1ccc2c(c1)OCO2)C1CCN(S(=O)(=O)c2cccs2)CC1	1%	i	-3%	-1%	13µM*	2%
COC(=O)c1ccc2c(=O)[nH]c(CN3c4ccccc4CC3C)nc2c1 (stereo unspecified)	-1%	i	-16%	0%	?	-4%
